This is a sample that favours compounds with a hit; in the whole collection about 18% have one here.
DT40 TDP1 CPT = DT40-hTDP1 cell growth loss with CPT; chicken DT40 Tdp1-/-;hTDP1 cells + 20 nM CPT, ATP luminescence, 48 h; Potency, µM (titrated, usually from 46.2 µM), most hits filed as inhibitors; 12% of 420,000 active; further: nearly all actives have a fitted effect of over 55% in size
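Chicken DT40 Tdp1-/- cells complemented with human TDP1, 400 cells/well, exposed to compounds plus 20 nM camptothecin for at least 48 h at 37 C; viability read as ATP content by CellTiter-Glo luminescence.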
TDP1 cell noCPT = qHTS for Inhibitors of human tyrosyl-DNA phosphodiesterase 1 (TDP1): qHTS in cells in absence of CPT | Potency, µM (highest dose often 46.2 µM), usual class: inhibitors | 15% of 420,000 active | DT40 Tdp1-/- hTDP1 cells, no CPT, ATP luminescence, 48 h; further: nearly all actives have a fitted effect of over 55% in size
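Cells were dispensed at 400 per well, compounds added by pin tool, plates incubated ≥48 hr at 37 °C, then CellTiter-Glo added for 30 min at room temperature before luminescence reading. Line: DT40 Tdp1-/- complemented with hTDP1; camptothecin omitted.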
IL-1B inflam inh = blocks inflammasome-driven IL-1 beta release | THP-1 LPS/ATP IL-1B secretion, AlphaLISA, 16 h; active compounds read low | activity change, % at 57.5 µM | 4.7% of 360,000 active | AID 743279; in the data active means activity change below about -50%; inconclusive means mostly about -30% to -49%
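THP-1 cells pretreated 1 hr with compounds (up to 57.5 uM final), then stimulated with LPS (250 ng/mL final) plus ATP (1.25 mM final); secreted IL-1B measured by AlphaLISA after 16 hr, decreased signal indicating inhibition.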
TGFb SMAD3 inh = inhibitors of TGF-b signaling | HepG2 CAGA-GFP TGF-b/SMAD3 reporter, GFP fluorescence, 18 h; TGF-beta stimulated, 500 pg/mL final | Potency, µM (top dose mostly 46.1 µM), actives largely listed as inhibitors | 1.2% of 410,000 active; further: nearly all actives have a fitted effect of over 65% in size
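HEPG2 CAGA-GFP, 1000 cells/well; 2 h settle, 37 C; cpd via pin tool; TGF-b 500 pg/mL final; 18 h, 37 C; GFP imaging ex488/em500-530; %Activity normalised to -TGF-b and +DMSO controls; CRC fit, curve class.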
HepG2 tox = HepG2 cytotoxicity, counter-screen for TGF-b inhibitors; HepG2 CAGA-GFP viability, ATP luminescence, 18 h; 0.76% of 410,000 active; Potency, µM (highest dose often 46.1 µM), actives largely listed as cytotoxic; AID 588856
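CellTiter-Glo luminescence gave cytotoxicity after 18 hours at 37 degrees C. The cells were HepG2 CAGA-GFP in 1% FBS DMEM, stimulated with 500 pg/mL TGF-beta after compound addition. %Activity was normalised to no-cell wells (complete cell-killing) and DMSO (no toxicity), and curves were fitted and classified.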
TDP1 block = TDP1 (human) enzyme inhibition | Q9NUW8 | recombinant TDP1, AlphaScreen DNA substrate cleavage | Potency, µM (highest dose often 130 µM), actives largely listed as inhibitors | 0.28% of 350,000 active; further: nearly all actives have a fitted effect of over 40% in size
Target sequence (Q9NUW8 whole entry, looked up): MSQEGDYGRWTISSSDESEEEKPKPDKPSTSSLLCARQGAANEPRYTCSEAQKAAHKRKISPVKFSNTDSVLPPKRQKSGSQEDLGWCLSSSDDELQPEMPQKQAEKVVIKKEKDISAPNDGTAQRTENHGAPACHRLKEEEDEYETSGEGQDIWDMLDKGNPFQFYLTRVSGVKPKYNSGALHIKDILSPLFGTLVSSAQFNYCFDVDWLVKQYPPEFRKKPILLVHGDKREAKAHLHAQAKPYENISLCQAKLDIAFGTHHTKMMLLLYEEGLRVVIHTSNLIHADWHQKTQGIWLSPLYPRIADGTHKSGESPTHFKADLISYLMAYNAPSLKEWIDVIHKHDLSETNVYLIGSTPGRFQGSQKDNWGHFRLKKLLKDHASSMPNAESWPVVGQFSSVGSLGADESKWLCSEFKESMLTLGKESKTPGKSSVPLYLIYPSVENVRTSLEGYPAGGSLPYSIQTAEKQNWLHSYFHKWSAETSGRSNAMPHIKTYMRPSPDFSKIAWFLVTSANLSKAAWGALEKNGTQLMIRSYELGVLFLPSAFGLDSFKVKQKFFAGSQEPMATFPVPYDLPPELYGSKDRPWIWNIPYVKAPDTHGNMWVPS
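Recombinant human Tdp1 (E. coli-expressed, 1 nM final) preincubated with compounds 15 min at room temperature, then 5'-biotin/3'-phosphotyrosine-FITC DNA substrate (15 nM final) added for 5 min. AlphaScreen beads (10 ug/ml final) added 10 min; cleavage lowers signal.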
Each line names hits and unclear results; the compound was inactive in the other large screens. Unless noted, the call rests on the fitted dose curve; in most records, active means well fitted curve in the direction sought with a large enough effect; inconclusive means small, poorly fitted or top-dose-only effect, or another doubt; inactive means no such curve, though single readings can be large; an effect the other way counts as inactive or inconclusive.

CC1CCc2c(sc(NC(=O)c3ccccc3)c2C(=O)Nc2ccccc2)C1 (stereo not given)	DT40 TDP1 CPT 9.2µM, TDP1 cell noCPT 21µM (no result: IL-1B inflam inh)
CCOC(=O)C1C(=O)OC(C)(C)C1C(CC)C(=O)c1ccccc1 (stereo not given)	none
CCCCN(Cc1ccco1)S(=O)(=O)c1csc(C(N)=O)c1	DT40 TDP1 CPT inconclusive, TDP1 cell noCPT inconclusive
COc1cccc(NC(=O)CSc2nc3c([nH]c4ccccc43)c(=O)n2-c2ccccc2)c1	DT40 TDP1 CPT inconclusive, TDP1 cell noCPT inconclusive, TGFb SMAD3 inh inconclusive (no result: IL-1B inflam inh)
Nc1cc(=O)[nH]c(SCC(=O)Nc2ccccc2Sc2ccccc2)n1	DT40 TDP1 CPT inconclusive, TDP1 cell noCPT inconclusive
O=C(CNC(=O)c1ccccc1)OCC(=O)c1ccccc1	TDP1 cell noCPT inconclusive (no result: IL-1B inflam inh)
CC(C)C[C@H]1CN(CCCC[C@@H]2CNC(=O)C(=O)N2CCc2ccccc2)C(=O)C(=O)N1CCc1ccccc1	none (no result: TGFb SMAD3 inh, HepG2 tox, TDP1 block)
COC(=O)C1=C(C)N(Cc2ccccc2)C(=NCc2ccccc2)N[C@H]1c1cccc(C(F)(F)F)c1	DT40 TDP1 CPT 5.8µM, TDP1 cell noCPT 5.8µM, IL-1B inflam inh inconclusive, TGFb SMAD3 inh inconclusive, HepG2 tox 14µM
O=C1c2ccc3c4c(ccc(c24)C(=O)N1CCCCO)C(=O)N(CCCCO)C3=O	DT40 TDP1 CPT 2.1µM, TDP1 cell noCPT 2.6µM, IL-1B inflam inh -72, TGFb SMAD3 inh 2.5µM, HepG2 tox 3.2µM
CCCc1cc(=O)oc2cc(C)cc(OC(C)C(=O)NCc3ccccn3)c12 (stereo not given)	none
Cc1ccnc(Sc2ccc([N+](=O)[O-])cc2[N+](=O)[O-])n1	DT40 TDP1 CPT 0.731µM, TDP1 cell noCPT 0.581µM, IL-1B inflam inh -103.7, TGFb SMAD3 inh inconclusive
COc1ccc2nc(SCC(=O)NC3CCCc4ccccc43)[nH]c2c1 (stereo not given)	DT40 TDP1 CPT inconclusive, TDP1 cell noCPT inconclusive
NNc1nnc(-c2ccccc2)c(-c2ccccc2)n1	DT40 TDP1 CPT 13µM, TDP1 cell noCPT 16µM
Cc1cccc(NS(=O)(=O)c2ccc3oc(=O)c4ncn(C)c4c3c2)c1C	none (no result: IL-1B inflam inh)
CO[C@H]1COC(=O)[C@@H](C)COC(=O)[C@H](C)NC(=O)C/C=C\[C@H]1C	none (no result: DT40 TDP1 CPT, TDP1 cell noCPT, IL-1B inflam inh, TGFb SMAD3 inh, HepG2 tox)
CCN(CC)S(=O)(=O)c1ccc2c(c1)N(CC(=O)NCCCN1CCN(c3cc(Cl)ccc3C)CC1)C(=O)CO2	TGFb SMAD3 inh inconclusive, HepG2 tox 13µM (no result: DT40 TDP1 CPT, TDP1 cell noCPT, IL-1B inflam inh)
Brc1ccc(C=Nc2ccc3c(c2)OCCOCCOCCO3)s1	none
CCCOc1ccccc1/C=C1\SC(N2CCCCC2)=NC1=O	DT40 TDP1 CPT inconclusive, TDP1 cell noCPT 5.8µM, IL-1B inflam inh -61 (no result: TDP1 block)
COc1cccc(-c2nnc(NC(=O)CCS(=O)(=O)c3ccc(C)cc3)o2)c1	DT40 TDP1 CPT inconclusive, TDP1 cell noCPT inconclusive, IL-1B inflam inh inconclusive
COc1cc(C(=O)OCC(=O)Nc2nnc(-c3ccccc3)o2)cc(OC)c1OC	none
Cc1csc(C)[n+]1CCC1CCCCC1	DT40 TDP1 CPT inconclusive, TDP1 cell noCPT 13µM (no result: IL-1B inflam inh, TDP1 block)
CCOc1ccc(NC(=O)Cn2c(=O)n(Cc3nc(-c4ccccc4)no3)c(=O)c3cc4c(cc32)OCO4)cc1	none (no result: IL-1B inflam inh)
CCCCc1oc2ccc(NS(C)(=O)=O)cc2c1C(=O)c1ccc(OCCCN(CCCC)CCCC)cc1	DT40 TDP1 CPT 4.73µM, TDP1 cell noCPT 5.96µM (no result: IL-1B inflam inh, TGFb SMAD3 inh, HepG2 tox, TDP1 block)
COc1ccc(Cc2nnc(Nc3ccc(C)cc3)o2)cc1OC	DT40 TDP1 CPT 8.2µM, TDP1 cell noCPT 6.5µM, TGFb SMAD3 inh inconclusive
O=C(c1ccc(F)cc1)C1CCN(CCn2c(=S)[nH]c3ccccc3c2=O)CC1	DT40 TDP1 CPT inconclusive, TDP1 cell noCPT 15µM (no result: IL-1B inflam inh, TGFb SMAD3 inh, HepG2 tox)
O=C(NCCC1=CCCCC1)c1ccc2c(c1)N(Cc1ccccc1)C(=O)CS2	DT40 TDP1 CPT inconclusive, TDP1 cell noCPT 20.6µM, IL-1B inflam inh inconclusive, TGFb SMAD3 inh inconclusive
